Laboratory results taken from PubChem BioAssay AID651699 (Sanford-Burnham Center for Chemical Genomics, 2012).
About 2,100 (0.58%) of roughly 360,000 compounds were called active. The sample holds actives, similar compounds and a random draw of the others, so the mix is not that of the screen. A number with no mark means an inactive call. Rule as the data show it: active = inhibition above about 36%; inactive = the rest.

These molecules were tested against NEDD8-conjugating enzyme Ubc12 (Homo sapiens) + NEDD8-activating enzyme E1 regulatory subunit (Homo sapiens) (UniProt P61081+Q13564) (assay: inhibitors of cullin neddylation, primary screen, biochemical, TR-FRET, uHTS, NAE and Ubc12 (AID 651699)). Conditions: at 25 µM, stronger effect = higher value.
Sequence of NEDD8-conjugating enzyme Ubc12 (Homo sapiens) + NEDD8-activating enzyme E1 regulatory subunit (Homo sapiens) (P61081 whole entry, looked up): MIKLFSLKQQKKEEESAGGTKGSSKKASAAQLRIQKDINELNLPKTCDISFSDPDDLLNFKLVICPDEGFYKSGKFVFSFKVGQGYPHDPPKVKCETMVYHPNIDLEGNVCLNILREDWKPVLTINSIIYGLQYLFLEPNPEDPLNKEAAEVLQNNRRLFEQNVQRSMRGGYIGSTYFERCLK
Sequence of NEDD8-conjugating enzyme Ubc12 (Homo sapiens) + NEDD8-activating enzyme E1 regulatory subunit (Homo sapiens) (Q13564 whole entry, looked up): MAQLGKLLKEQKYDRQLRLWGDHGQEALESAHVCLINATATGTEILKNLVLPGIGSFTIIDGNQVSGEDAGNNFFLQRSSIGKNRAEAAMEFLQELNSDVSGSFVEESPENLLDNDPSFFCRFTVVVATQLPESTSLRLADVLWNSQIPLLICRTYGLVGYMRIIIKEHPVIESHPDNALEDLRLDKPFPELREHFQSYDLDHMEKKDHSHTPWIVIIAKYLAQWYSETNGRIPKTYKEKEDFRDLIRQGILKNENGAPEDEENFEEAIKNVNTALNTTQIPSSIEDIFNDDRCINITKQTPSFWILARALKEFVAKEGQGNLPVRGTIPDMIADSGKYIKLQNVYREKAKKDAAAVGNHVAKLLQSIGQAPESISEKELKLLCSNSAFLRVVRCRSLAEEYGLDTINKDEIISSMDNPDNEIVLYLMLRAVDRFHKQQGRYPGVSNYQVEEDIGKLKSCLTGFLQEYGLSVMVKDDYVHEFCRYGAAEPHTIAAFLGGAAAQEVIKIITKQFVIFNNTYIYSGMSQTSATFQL
With CC(Sc1ncnc2c1cnn2-c1ccccc1)C(=O)Nc1ccc(N2CCOCC2)cc1 (centres undefined) the inhibition was 3.26%.
In the case of O=Cc1c(Nc2ccccc2Cl)nc2ccccn2c1=O, the inhibition is reported as -6.5%.
Cc1ccc(S(=O)(=O)NCCc2nnc3ccc(SCc4cccnc4)nn23)cc1 showed an inhibition of -3.01%.
Cc1ccc(NC(=O)CN(C)C(=O)COC(=O)C(C)(C)Oc2ccc(Cl)cc2)cc1 was tested, and the inhibition was 9.98%.
In the case of Oc1ccc(-c2[nH]ncc2-c2nc3ccccc3s2)c(O)c1, the inhibition is reported as -10.2%.
Work on COc1ccc2[nH]c(=O)c(CNc3ccc(C)c(C)c3)cc2c1 yielded an inhibition of 23.5%.
Cc1cc(/C=C2/C(=N)N3C(=NC2=O)SN=C3S(C)(=O)=O)c(C)n1-c1ccccc1 was tested, and the inhibition was 44.8% (active).
CCOc1ccc(NS(=O)(=O)c2ccc(C)c(C(N)=O)c2)cc1 gave an inhibition of -4.92%.
With Cc1ccc2cc(C#N)c(NCCNC(=S)NCCCN3CCOCC3)nc2c1 the inhibition was 50.7% (active).
For Cc1ccc(/C=C2\CCn3c2nc2cc(C(=O)O)ccc2c3=O)c(C)c1, the inhibition was 31.9%.
Cc1cc(C)c(-c2c(O)c3ccccc3n(C)c2=O)c(C)c1 was tested, and the inhibition was 43.4% (active).
O=C(c1ccc(Cl)s1)N(Cc1nnc(-c2ccccc2Cl)o1)C1CC1 gave an inhibition of 12.9%.
Work on CC(C)C1N=C2c3ccccc3N=C(SCC(=O)c3ccc(O)c(O)c3)N2C1=O (centres undefined) yielded an inhibition of -18.8%.
With CC(C)Cc1nc(N2CCOCC2)c(C#N)c2c1CCC2 the inhibition was 44.8% (active).
In the case of CC(OC(=O)c1cc2ccccc2o1)C(=O)Nc1ccc(N2CCOCC2)cc1 (centres undefined), the inhibition is reported as 2.93%.
COc1ccc(C2C(C(C)=O)=C(O)C(=O)N2CCc2c[nH]c3ccccc23)cc1 (centres undefined) was tested, and the inhibition was -15.3%.
COc1ccc2[nH]c(=O)c(CN(CC3CCCO3)C(=O)Nc3ccccc3)cc2c1 (centres undefined) showed an inhibition of 21.1%.
With CC(C(=O)NC1CCCC1)N1CCN(S(=O)(=O)c2ccccc2Cl)CC1 (centres undefined) the inhibition was -0.01%.
Work on O=C(N/N=C/c1ccoc1)c1ccc(Cl)cc1Cl yielded an inhibition of 1.29%.
In the case of COc1ccc(C(=O)COC(=O)c2c(C)noc2C)cc1Cl, the inhibition is reported as -4.13%.
In the case of COc1cccc(NC(=O)CN(C)C(=O)/C=C/c2cn(-c3ccccc3)nc2-c2cccs2)c1, the inhibition is reported as 60.2% (active).
Cc1ccc2nsnc2c1NC(=O)c1ccccc1[N+](=O)[O-] was tested, and the inhibition was -26.4%.
Molecule COc1ccc2oc(C(=O)N(CC(C)C)C3CCS(=O)(=O)C3)c(C)c2c1 (centres undefined) has an inhibition of 2.83%.
Work on COc1ccc(CNC(=O)CN(c2ccc(OC)c(Cl)c2)S(=O)(=O)c2ccc(C)cc2)cc1 yielded an inhibition of 8.36%.
